From PubChem
HCV inhibitor – HCV inhibition. AID 651820. Huh7.5.1 HCVcc-Cre infection, luciferase reporter, 44 h. Potency, µM (highest dose often 41.8 µM), usual class: inhibitors. 340,000 tested, 3.4% active
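After 44 h co-culture of compound, cells and HCVcc-Cre (~0.5 moi), substrate is added for 15 min at room temperature and luciferase measured over 15 sec. Cells were seeded at 1,000/well and pre-cultured 4 h.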
Cycloheximide cs – counter-screen hit for Shiga toxin inhibitors, cycloheximide. cell reporter, cycloheximide protein synthesis inhibition counterscreen. max response, %. 300,000 tested, 12% active. AID 2314; in the data active means max response mostly above about 13%, no sharp cut-off; inactive means mostly below about 14%; further: read at 38.3 µM for the half of the compounds with a filed dose
Shiga inhibitor – inhibitors of Shiga toxin in Vero cells. Vero cells, Shiga toxin protein synthesis inhibition reporter. inhibition, % at 38.7 µM. 290,000 tested, 9.2% active; in the data active means inhibition mostly above about 28%, no sharp cut-off; inactive means mostly below about 43%
Pf growth 48h – inhibits P. falciparum growth in the first generation, 48 h; P. falciparum luciferase growth in erythrocytes, 48 h; Potency, µM (top dose mostly 28.7 µM), most hits filed as inhibitors; 310,000 tested, 5.9% active; AID 504832
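Parasite viability was followed by luminescence of a genomically integrated firefly luciferase. Cultures held 0.1% parasitemia at 2% hematocrit (final), incubated under 5% CO2 at 37 C.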
Pf growth 96h – P. falciparum growth inhibition at 96 hour, primary screen for plastid delayed-death inhibitors | AID 504834 | P. falciparum luciferase reporter growth, 96 h | 320,000 tested, 6.9% active | Potency, µM (series often up to 28.7 µM), most hits filed as inhibitors
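Erythrocytes infected with luciferase-expressing P. falciparum were dispensed at 2% hematocrit and 0.05% parasitemia (final), then incubated with compounds 96 hours at 37 C in 5% CO2. Luminescence after detection reagent addition reported growth.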
AMA1 RON2 block – inhibitors of Plasmodium falciparum AMA1-RON2 interaction; AlphaScreen AMA1-biotinylated RON2 peptide binding; Potency, µM (doses to about 58.2 µM), most hits filed as inhibitors; 360,000 tested, 0.2% active; AID 720542; further: nearly all actives have a fitted effect of over 45% in size
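AMA1 (3D7) with his tag at 25 nM final met compounds first, then biotinylated RON2 peptide at 25 nM; detection used donor plus acceptor beads, 10 µg/mL apiece, read by AlphaScreen after 30 min at room temperature.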
Numbers stand for hits; i = inactive; ? = inconclusive; nt = no result given; + = active, no number; [ ] = dose if it differs, or a comment. Most compounds without a hit are left out; they make up all but 21% or so of the library. Unless noted, the call rests on the fitted dose curve; in most records, active means well fitted curve in the direction sought with a large enough effect; inconclusive means small, poorly fitted or top-dose-only effect, or another doubt; inactive means no such curve, though single readings can be large; an effect the other way counts as inactive or inconclusive.

SMILES | HCV inhibitor | Cycloheximide cs | Shiga inhibitor | Pf growth 48h | Pf growth 96h | AMA1 RON2 block
O=c1c(-c2ccc(Br)cc2)[n+]([O-])c2ccccc2n1OCc1ccccn1 | i | i | i | i | i | i
CCCC1(c2ccccc2)NC(=O)N(CC(=O)c2[nH]c(C)c(C(=O)OCC)c2C)C1=O (centres undefined) | ? | i | i | 4.1µM | 8.3µM | i
COCCN(C(=O)CSc1nnc(-c2cccc(F)c2)n1N)c1c(N)n(Cc2ccccc2)c(=O)[nH]c1=O | i | nt | nt | i | i | i
CC[n+]1cccc(-c2nc3ccccc3s2)c1 | i | 39 | i | i | ? | i
CC(=O)c1ccc(NC(=O)/C=C/c2ccc(C)cc2)cc1 | ? | i | i | i | i | i
CCOC(=O)N1CCC(NC(=O)c2oc3c(c2C)-c2[nH]ncc2CC3)CC1 | i | i | i | nt | 8.3µM | i
Cn1c(N2CCCC2)nc2c1c(=O)n(Cc1cccc(F)c1)c(=O)n2C | ? | i | i | ? | 10.4µM | i
CCOC(=O)N1CCN(C(=O)CSc2nc3c([nH]c4ccccc43)c(=O)n2CC)CC1 | i | i | i | ? | i | i
Cc1ccc(Cc2c(-c3ccc(Cl)cc3)nc3c(C)cc(Br)cn23)cc1 | nt | nt | nt | nt | nt | i
Cc1noc(NC(=O)c2cccc(Cl)c2Cl)c1C#N | i | i | i | i | i | i
FC(F)(F)c1ccc(-c2nc3ccccc3s2)cc1 | nt | nt | nt | nt | nt | i
Cc1ccc(NC(=O)C2CCCN(S(=O)(=O)c3cnc[nH]3)C2)cc1F (centres undefined) | ? | i | i | i | ? | i
CCOc1cccc2cc(C(=O)NCc3cccnc3)c(=O)oc12 | i | i | i | i | 2.3µM | i
COc1cc(OC)cc(C(=O)NCCC(c2ccccc2)c2ccccc2)c1 | 14µM | i | i | ? | ? | i
COC(=O)[C@H]1[C@H]2C[C@@H]3c4[nH]c5cc(OC)ccc5c4CCN3C[C@H]2C[C@@H](OC(=O)/C=C/c2cc(OC)c(OC)c(OC)c2)[C@@H]1OC | ? | nt | nt | 0.74µM | 0.93µM | ?
Nc1ncnc2c1nc(N1CCCCC1)n2[C@@H]1O[C@@H]2COP(=O)(O)O[C@H]2[C@H]1O | nt | i | i | nt | nt | nt
CCOC(=O)c1c(C)[nH]c(C(=O)CN2CCN(CC)CC2)c1C | i | i | i | i | i | ?
O=C(c1ccsc1)N1CCCC(N2CCOCC2)C1 (centres undefined) | i | i | i | i | i | i
CC1Nc2ncnc(N3CCN(c4ccccc4)CC3)c2N(Cc2ccccc2)C1=O (centres undefined) | i | nt | nt | ? | ? | i
Cc1ccc(-c2c[n+](CC(=O)OCc3ccccc3)c3n2CCC3)cc1 | i | i | i | i | i | i
COc1cccc(OC)c1CN1CCCC(C(=O)c2ccccc2SC)C1 (centres undefined) | ? | i | i | ? | i | i
N#Cc1ccc(OCC(=O)N2CCN(c3ccc(C(F)(F)F)cn3)CC2)cc1 | i | nt | nt | ? | 4.15µM | i
CCOCCCNC(=O)c1cc(C)nn1-c1ccccc1 | i | i | i | i | 11.7µM | i
C=C(CCC(=O)c1ccccc1)C(=O)c1ccccc1 | ? | 17.2 | i | i | i | i[2.32 µM]
Cc1ccc(NC2CCCN(C(=O)CN3C(=O)c4ccccc4C3=O)C2)cc1C (centres undefined) | i | i | i | ? | 15µM | i
SMILES | HCV inhibitor | Cycloheximide cs | Shiga inhibitor | Pf growth 48h | Pf growth 96h | AMA1 RON2 block
O=C1C(Cc2ccccc2)Nc2ncnc(N3CCCCC3)c2N1Cc1ccc(Cl)cc1 (centres undefined) | i | nt | nt | 12µM | 12µM | i
Cc1nnc(SCc2nc3ccccc3c(=O)n2-c2ccccc2Cl)n1N | i | i | i | i | i | i
CCn1ccnc1CN(C)C(=O)CC1C(=O)NCCN1Cc1c(F)cccc1Cl (centres undefined) | i | i | i | i | 10.4µM | i
CC1(C(=O)NS(=O)(=O)c2ccccc2C(F)(F)F)CCN1C(=O)c1cccc(F)c1 (centres undefined) | nt | nt | nt | nt | nt | i
CN(c1ccc(C(=O)Nc2ccc(S(=O)(=O)N3CCCC3)cc2)cc1)S(C)(=O)=O | 5µM | i | i | i | ? | i
O=C(CSc1nc2ccsc2c(=O)n1CC1CCC(C(=O)O)CC1)NCCc1ccc(Cl)cc1 (centres undefined) | i | i | i | ? | 7.38µM | i
N#C/C(=C/c1ccc(-c2cccc([N+](=O)[O-])c2)o1)C(=O)Nc1nc(-c2cccs2)cs1 | i | nt | nt | nt | nt | i
COc1cccc(NC(=S)NCCC(c2ccccc2)c2ccccc2)c1 | ? | i | i | ? | ? | i
Cc1ccc(C)c(-n2nnnc2Sc2nnnn2-c2ccccc2)c1 | 11.2µM | i | i | nt | i | i
CC1(c2ccccc2Cl)NC(=O)N(CC(=O)N2c3ccccc3NC(=O)C2(C)C)C1=O (centres undefined) | i | nt | nt | ? | ? | i[11.6 µM]
CC1(C(=O)NCc2cccs2)Cc2c(-c3ccc4c(c3)OCO4)ccnc2O1 (centres undefined) | nt | nt | nt | nt | nt | i
O=C(Nc1cccc(F)c1)C1CCCN(S(=O)(=O)c2cnc[nH]2)C1 (centres undefined) | i | i | i | i | 9.3µM | i
Cc1csc(NC(=O)C2CCCN(S(=O)(=O)c3cccnc3)C2)n1 (centres undefined) | i | i | i | nt | i | i
CC(=O)CSc1ncnc2c1oc1ccccc12 | i | 12.0 | i | i | i | i
CCCCC[n+]1ccn(C2=C([O-])c3ccccc3C(=O)/C2=N\S(=O)(=O)c2ccc(Br)cc2)c1 | ? | i | i | 1.9µM | ? | i
